The target in assay [1] is Aryl hydrocarbon receptor (Homo sapiens) (UniProt P35869). As to the kind of experiment: ATG_Ahr_CIS: Attagene CIS-FACTORIAL HepG2 Assay for human Aryl Hydrocarbon Receptor (Ahr) (AID 2282930). Conditions: HepG2 AhR cis-factorial reporter transcription; actives raise or lower the signal. In outline: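 Values derive from bidirectional fitting against DMSO negative control. Underlying signal: cis-element reporter mRNA in transiently transfected HepG2, harvested 24 h post-dose and measured by RT-PCR plus capillary electrophoresis.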
Sequence of Aryl hydrocarbon receptor (Homo sapiens) (P35869 whole entry, looked up): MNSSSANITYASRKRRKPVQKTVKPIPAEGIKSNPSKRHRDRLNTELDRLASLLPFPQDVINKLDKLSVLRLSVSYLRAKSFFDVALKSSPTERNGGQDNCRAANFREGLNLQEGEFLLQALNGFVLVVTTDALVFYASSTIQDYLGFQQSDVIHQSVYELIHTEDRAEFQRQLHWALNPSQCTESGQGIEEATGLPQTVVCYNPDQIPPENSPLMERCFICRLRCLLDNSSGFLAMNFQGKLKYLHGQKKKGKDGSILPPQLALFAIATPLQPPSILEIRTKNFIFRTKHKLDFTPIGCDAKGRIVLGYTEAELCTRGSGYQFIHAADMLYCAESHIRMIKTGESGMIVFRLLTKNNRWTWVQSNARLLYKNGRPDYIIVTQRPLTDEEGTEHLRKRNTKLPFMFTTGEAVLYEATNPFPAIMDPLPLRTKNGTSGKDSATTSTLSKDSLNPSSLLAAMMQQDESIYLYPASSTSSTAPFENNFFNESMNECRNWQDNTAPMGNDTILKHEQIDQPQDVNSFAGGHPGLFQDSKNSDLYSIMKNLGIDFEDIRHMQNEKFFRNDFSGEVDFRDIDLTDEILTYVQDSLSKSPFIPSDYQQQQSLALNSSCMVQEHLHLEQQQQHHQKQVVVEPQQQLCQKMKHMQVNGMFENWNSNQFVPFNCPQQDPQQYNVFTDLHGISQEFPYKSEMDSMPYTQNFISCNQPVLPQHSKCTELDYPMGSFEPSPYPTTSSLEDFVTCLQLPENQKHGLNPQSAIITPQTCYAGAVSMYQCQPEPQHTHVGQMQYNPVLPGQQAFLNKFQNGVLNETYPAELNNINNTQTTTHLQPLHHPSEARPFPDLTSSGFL

Assay [2] in a line: ATG_BRE_CIS: Attagene CIS-FACTORIAL HepG2 Assay for human Bone Morphogenetic Protein (BMP) Response Element (BRE) (AID 2282933). The conditions noted are these: HepG2 BMP response element reporter, Attagene transcription factor profiling; actives raise or lower the signal. In outline: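 A HepG2 multiplex reporter system measured inducible reporter mRNA 24 h post-dosing. Detection: RT-PCR, 6-FAM primer extension, HpaI digestion, capillary electrophoresis. Activity fitted bidirectionally relative to DMSO.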

Assay [3] is described as follows: ATG_M_61_CIS: Attagene CIS-FACTORIAL HepG2 Assay for M61 Transcription Factor (Internal Marker) (AID 2282937). The conditions noted are these: HepG2 Attagene CIS-FACTORIAL M61 internal marker reporter; actives raise or lower the signal. In outline:
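Fluorescence from labelled cDNA fragments, separated by capillary electrophoresis, quantifies reporter induction. HepG2 cells bearing transiently transfected cis-promoter MRTUs were incubated with test chemical for 24 h; DMSO defined baseline for gain/loss fitting.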

A short description of assay [4]: ATG_EGR_CIS: Attagene CIS-FACTORIAL HepG2 Assay for human Early Growth Response 1 (EGR1) (AID 2282938). Conditions: HepG2 Attagene CIS-FACTORIAL EGR reporter mRNA; actives raise or lower the signal. In outline:
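Cell-based multiplex transcription assay: HepG2 carrying transfected cis-element reporter units, 24 h chemical treatment. Fluorescence from capillary electrophoresis of RT-PCR products gives mRNA levels; fitting is bidirectional relative to DMSO.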

A short description of assay [5]: ATG_GRE_CIS: Attagene CIS-FACTORIAL HepG2 Assay for human Glucocorticoid Response Elements (GRE) (AID 2282947). The conditions noted are these: HepG2 GRE cis-reporter, Attagene multiplex mRNA; actives raise or lower the signal. In outline:
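Cells (HepG2) bearing transfected cis-promoter reporter transcription units were treated with chemical for 24 hours. Reporter mRNA was measured via RT-PCR with capillary electrophoresis, and activity was fitted in both directions relative to DMSO.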

A short description of assay [6]: ATG_M_06_CIS: Attagene CIS-FACTORIAL HepG2 Assay for M06 Transcription Factor (Internal Marker) (AID 2282950). The conditions noted are these: HepG2 Attagene CIS-FACTORIAL M06 internal marker reporter; actives raise or lower the signal. In short, it runs like this:
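Cells (HepG2, transiently carrying cis-driven reporter units) receive chemical for 24 h before RNA isolation. Reporter cDNA is PCR-amplified, FAM-labelled by primer extension, HpaI-digested and sized on a capillary analyser.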

The target in assay [7] is Hypoxia-inducible factor 1-alpha (Homo sapiens) (UniProt Q16665). Put plainly: ATG_HIF1a_CIS: Attagene CIS-FACTORIAL HepG2 Assay for human Hypoxia Inducible Factor 1 (HIF1A) (AID 2282951). The conditions noted are these: HepG2 Attagene cis-factorial HIF1a reporter transcription; actives raise or lower the signal. In outline: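 In this multiplexed cell assay, HepG2 cells bearing transfected cis reporters are dosed for 24 h and reporter mRNA is read by RT-PCR plus capillary electrophoresis; signal increases and decreases are both scored against DMSO.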
Sequence of Hypoxia-inducible factor 1-alpha (Homo sapiens) (Q16665 whole entry, looked up): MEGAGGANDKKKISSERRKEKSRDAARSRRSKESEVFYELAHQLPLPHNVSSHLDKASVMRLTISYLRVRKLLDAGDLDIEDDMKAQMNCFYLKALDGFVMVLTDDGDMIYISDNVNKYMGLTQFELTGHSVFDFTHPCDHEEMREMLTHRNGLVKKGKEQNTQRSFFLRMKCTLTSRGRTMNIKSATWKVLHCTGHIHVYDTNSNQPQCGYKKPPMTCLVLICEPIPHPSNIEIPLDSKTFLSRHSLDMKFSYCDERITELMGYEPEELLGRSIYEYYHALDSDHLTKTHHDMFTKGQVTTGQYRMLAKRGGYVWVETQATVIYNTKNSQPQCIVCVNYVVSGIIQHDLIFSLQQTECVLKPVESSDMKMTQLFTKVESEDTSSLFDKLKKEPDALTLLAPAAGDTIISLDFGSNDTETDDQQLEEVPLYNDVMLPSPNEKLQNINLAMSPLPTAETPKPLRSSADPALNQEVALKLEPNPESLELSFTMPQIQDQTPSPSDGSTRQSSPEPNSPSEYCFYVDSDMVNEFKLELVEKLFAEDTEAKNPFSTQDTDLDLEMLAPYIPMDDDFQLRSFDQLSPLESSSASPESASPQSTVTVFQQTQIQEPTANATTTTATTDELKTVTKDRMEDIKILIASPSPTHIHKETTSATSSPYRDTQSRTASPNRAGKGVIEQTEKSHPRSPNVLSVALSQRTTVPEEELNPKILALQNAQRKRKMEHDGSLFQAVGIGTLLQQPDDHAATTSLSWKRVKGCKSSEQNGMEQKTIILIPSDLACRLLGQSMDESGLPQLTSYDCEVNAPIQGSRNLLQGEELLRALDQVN

Assay [8] in a line: ATG_MRE_CIS: Attagene CIS-FACTORIAL HepG2 Assay for human Metal Responsive Element (MRE) (AID 2282954). The conditions noted are these: HepG2 MRE cis-reporter transcription, Attagene multiplex; actives raise or lower the signal. In outline:
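Cells were transfected with cis-promoter reporter transcription units, then dosed for 24 h. RNA was reverse-transcribed, amplified, fluorescently labelled and resolved by capillary electrophoresis, and activity was fitted in both directions relative to DMSO.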

A short description of assay [9]: ATG_TGFb_CIS: Attagene CIS-FACTORIAL HepG2 Assay for human Transforming Growth Factor (TGF) (AID 2282967). Conditions: HepG2 Attagene CIS TGFb reporter, mRNA transcription; actives raise or lower the signal. In short, it runs like this:
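Liver HepG2 line, cis-factorial reporter panel, 24 h dosing. Quantitation: RT-PCR products labeled with 6-FAM, cut with HpaI, resolved by capillary electrophoresis; DMSO-referenced bidirectional analysis.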

A short description of assay [10]: ATG_VDRE_CIS: Attagene CIS-FACTORIAL HepG2 Assay for human Vitamin D Receptor Element (VDRE) (AID 2282968). The conditions noted are these: HepG2 VDRE cis-reporter transcription, actives raise or lower the signal. In outline: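 Steps: transfect HepG2 with multiple reporter transcription units; dose chemicals 24 h; isolate RNA; RT-PCR; label with 6-FAM primer extension; HpaI digest; capillary electrophoresis. Curves fitted both directions against DMSO.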

Assay [11] addresses Transcriptional activator Myb (Homo sapiens) (UniProt P10242). Put plainly: ATG_Myb_CIS: Attagene CIS-FACTORIAL HepG2 Assay for human Myeloblastosis (Myb) Proto-Oncogene Transcription Factor (AID 2282986). The conditions noted are these: HepG2 Attagene CIS-FACTORIAL Myb reporter transcription; actives raise or lower the signal. In short, it runs like this:
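Fluorescence signals from capillary electrophoresis of RT-PCR-amplified reporter cDNA give the read-out. Cells: HepG2 transfected with multiple cis-regulated reporter units. Exposure lasts 24 hours; DMSO defines baseline for gain or loss of signal.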

Assay [12] has as its target Nuclear respiratory factor 1 (Homo sapiens) (UniProt Q16656). As to the kind of experiment: ATG_NRF1_CIS: Attagene CIS-FACTORIAL HepG2 Assay for human Nuclear Respiratory Factor 1 (NRF1) Orphan Gene (AID 2282987). Conditions: HepG2 NRF1 cis-element reporter, Attagene multiplex; actives raise or lower the signal. In short, it runs like this:
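Transcriptional reporter readout, one component of a 52-endpoint multiplexed HepG2 panel. Exposure 24 h; mRNA detected via RT-PCR and fluorescent capillary electrophoresis; fitting in both directions against DMSO.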

The nature of assay [13]: ATG_NFI_CIS: Attagene CIS-FACTORIAL HepG2 Assay for human Nuclear Factor I (NFI) (AID 2282989). Conditions: HepG2 cis-regulatory reporter, NFI response element transcription; actives raise or lower the signal. In outline:
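Transfected HepG2 liver cells, exposed 24 h, supplied total RNA for oligo(dT) reverse transcription and reporter-specific PCR. Labelled, HpaI-cut fragments were sized by capillary electrophoresis; DMSO set the baseline for bidirectional fitting.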

Assay [14] deals with Myc proto-oncogene protein (Homo sapiens) (UniProt P01106). As to the kind of experiment: ATG_Myc_CIS: Attagene CIS-FACTORIAL HepG2 Assay for human Myelocytomatosis (Myc) Proto-Oncogene Transcription Factor (AID 2282990). The conditions noted are these: HepG2, Attagene cis-reporter transcription factor activity; actives raise or lower the signal. In outline: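 Multiplexed cis-reporter transcription in HepG2 cells after 24 h chemical treatment. Reporter mRNA measured by RT-PCR and capillary electrophoresis fluorescence; activity fitted bidirectionally against DMSO control.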
Sequence of Myc proto-oncogene protein (Homo sapiens) (P01106 whole entry, looked up): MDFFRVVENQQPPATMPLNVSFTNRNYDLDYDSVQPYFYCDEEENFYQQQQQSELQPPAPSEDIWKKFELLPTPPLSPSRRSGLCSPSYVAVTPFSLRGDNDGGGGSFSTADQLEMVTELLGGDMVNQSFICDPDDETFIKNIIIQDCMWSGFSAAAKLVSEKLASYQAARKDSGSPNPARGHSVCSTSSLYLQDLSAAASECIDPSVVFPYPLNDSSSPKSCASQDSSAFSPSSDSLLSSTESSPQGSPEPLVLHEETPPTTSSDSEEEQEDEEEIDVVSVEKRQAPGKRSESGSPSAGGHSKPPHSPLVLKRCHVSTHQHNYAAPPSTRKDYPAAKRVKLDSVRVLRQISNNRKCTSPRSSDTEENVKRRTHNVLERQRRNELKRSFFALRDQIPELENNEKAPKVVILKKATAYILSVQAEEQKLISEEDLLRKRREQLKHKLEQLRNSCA

Assay [15] in a line: ATG_NF_kB_CIS: Attagene CIS-FACTORIAL HepG2 Assay for human Nuclear Factor Kappa B (NF-kB) (AID 2282991). Conditions: HepG2 Attagene cis-factorial NF-kB reporter mRNA; actives raise or lower the signal. In short, it runs like this:
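HepG2, transient multi-reporter transfection, cis promoter elements (endogenous TFs). 24 h exposure. Total RNA → RT → PCR → 6-FAM label → HpaI → CE. Gain/loss vs DMSO.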

Assay [16] is described as follows: ATG_NRF2_ARE_CIS: Attagene CIS-FACTORIAL HepG2 Assay for human Nuclear Factor Erythroid 2 Related Factor 2 (NFR2) response to Antioxidant Response Elements (ARE) (AID 2282992). The conditions noted are these: HepG2 Attagene ARE/NRF2 reporter, transcription factor activity; actives raise or lower the signal. In short, it runs like this:
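Fluorescence intensity of reporter-specific cDNA fragments, separated by capillary electrophoresis, reflects mRNA induction in transfected HepG2 cells at 24 h. Activity is fitted bidirectionally, DMSO serving as baseline.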

Assay [17] in a line: ATG_Oct_MLP_CIS: Attagene CIS-FACTORIAL HepG2 Assay for human Octamer-Binding Transcription Factor (Oct) (AID 2282993). The conditions noted are these: HepG2 Attagene cis-factorial Oct reporter, mRNA; actives raise or lower the signal. In outline: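 Using HepG2 cells bearing transfected cis-reporter constructs, mRNA induction was read after 24 h by fluorescent RT-PCR and capillary electrophoresis, with DMSO defining baseline for gain- or loss-of-signal fits.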

Assay [18] deals with Cellular tumor antigen p53 (Homo sapiens) (UniProt P04637). Put plainly: ATG_p53_CIS: Attagene CIS-FACTORIAL HepG2 Assay for human p53 Transcription Factor (AID 2282994). The conditions noted are these: HepG2 p53 cis-element reporter, Attagene mRNA; actives raise or lower the signal. In outline: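 Transiently transfected HepG2 (multiple cis reporter transcription units); exposure 24 h; reporter RNA via RT-PCR, 6-FAM extension, 2 h HpaI digest at 37 C, CE detection; DMSO baseline.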
Sequence of Cellular tumor antigen p53 (Homo sapiens) (P04637 whole entry, looked up): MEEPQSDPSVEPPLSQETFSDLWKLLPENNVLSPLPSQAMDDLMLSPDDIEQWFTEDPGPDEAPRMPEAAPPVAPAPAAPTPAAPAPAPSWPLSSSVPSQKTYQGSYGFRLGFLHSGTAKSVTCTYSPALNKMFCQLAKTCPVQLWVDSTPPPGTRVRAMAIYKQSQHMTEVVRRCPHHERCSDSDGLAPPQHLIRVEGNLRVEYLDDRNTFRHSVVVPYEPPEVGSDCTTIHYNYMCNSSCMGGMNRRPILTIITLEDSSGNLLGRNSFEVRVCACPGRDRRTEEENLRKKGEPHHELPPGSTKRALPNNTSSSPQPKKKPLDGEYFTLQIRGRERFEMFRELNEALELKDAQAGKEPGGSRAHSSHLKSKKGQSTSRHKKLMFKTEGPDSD

The target of assay [19] is Nuclear receptor subfamily 1 group I member 2 (Homo sapiens) (UniProt O75469). As to the kind of experiment: ATG_PXR_TRANS: Attagene TRANS-FACTORIAL HepG2 Assay for human Pregnane X Receptor (PXR) (AID 2283008; active = hit-call score of the fitted dose curve at least 0.9, where 1 is the maximum). In short, it runs like this:
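Transient HepG2 transfectants carrying multiplexed reporter transcription units; PXR activity read through a Gal4 chimera. 24 h exposure. RT-PCR/CE fluorescence; upward curve fit referenced to DMSO.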

A short description of assay [20]: ATG_XTT_Cytotoxicity: Cytotoxicity Assessment in the Attagene TRANS-FACTORIAL HepG2 Assay (AID 2283584; active = hit-call score of the fitted dose curve at least 0.9, where 1 is the maximum). In outline: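 Viability endpoint from XTT after 24 h chemical exposure of reporter-transfected human HepG2 liver cells; signal loss fitted relative to DMSO negative control.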

The results in this text go back to PubChem BioAssay (EPA / NIEHS).

Inconclusive results are not listed. The source made the active and inactive calls. The calls were made as follows, unless noted: active = hit-call score of the fitted dose curve at least 0.9, where 1 is the maximum; inactive = score below 0.9.

Sequence of Nuclear receptor subfamily 1 group I member 2 (Homo sapiens) (O75469 whole entry, looked up, the tested form may be a part): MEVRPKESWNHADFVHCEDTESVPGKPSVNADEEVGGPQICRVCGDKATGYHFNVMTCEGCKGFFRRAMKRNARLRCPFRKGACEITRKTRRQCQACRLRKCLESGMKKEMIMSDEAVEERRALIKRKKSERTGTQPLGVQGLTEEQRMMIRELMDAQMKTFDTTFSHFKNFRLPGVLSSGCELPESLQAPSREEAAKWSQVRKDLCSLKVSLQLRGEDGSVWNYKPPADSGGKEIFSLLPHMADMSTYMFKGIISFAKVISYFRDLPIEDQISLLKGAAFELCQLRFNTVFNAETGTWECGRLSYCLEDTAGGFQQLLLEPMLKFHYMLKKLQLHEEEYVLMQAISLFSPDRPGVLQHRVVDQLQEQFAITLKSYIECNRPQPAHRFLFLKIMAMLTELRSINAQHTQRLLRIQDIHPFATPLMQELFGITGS
Sequence of Nuclear respiratory factor 1 (Homo sapiens) (Q16656 whole entry, looked up): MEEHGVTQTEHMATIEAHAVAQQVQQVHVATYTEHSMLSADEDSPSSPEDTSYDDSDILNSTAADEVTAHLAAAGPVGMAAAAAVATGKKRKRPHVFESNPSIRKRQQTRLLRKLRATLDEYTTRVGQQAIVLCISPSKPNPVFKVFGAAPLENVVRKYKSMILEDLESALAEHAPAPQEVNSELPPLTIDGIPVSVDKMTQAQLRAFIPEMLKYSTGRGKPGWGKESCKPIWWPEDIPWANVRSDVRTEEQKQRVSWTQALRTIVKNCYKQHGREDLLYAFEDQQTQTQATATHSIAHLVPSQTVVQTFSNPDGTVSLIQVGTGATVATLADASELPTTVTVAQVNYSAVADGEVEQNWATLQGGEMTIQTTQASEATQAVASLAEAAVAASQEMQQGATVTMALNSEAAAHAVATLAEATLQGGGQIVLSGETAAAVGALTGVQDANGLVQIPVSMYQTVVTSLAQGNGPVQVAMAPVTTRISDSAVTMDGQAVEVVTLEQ
Sequence of Transcriptional activator Myb (Homo sapiens) (P10242 whole entry, looked up): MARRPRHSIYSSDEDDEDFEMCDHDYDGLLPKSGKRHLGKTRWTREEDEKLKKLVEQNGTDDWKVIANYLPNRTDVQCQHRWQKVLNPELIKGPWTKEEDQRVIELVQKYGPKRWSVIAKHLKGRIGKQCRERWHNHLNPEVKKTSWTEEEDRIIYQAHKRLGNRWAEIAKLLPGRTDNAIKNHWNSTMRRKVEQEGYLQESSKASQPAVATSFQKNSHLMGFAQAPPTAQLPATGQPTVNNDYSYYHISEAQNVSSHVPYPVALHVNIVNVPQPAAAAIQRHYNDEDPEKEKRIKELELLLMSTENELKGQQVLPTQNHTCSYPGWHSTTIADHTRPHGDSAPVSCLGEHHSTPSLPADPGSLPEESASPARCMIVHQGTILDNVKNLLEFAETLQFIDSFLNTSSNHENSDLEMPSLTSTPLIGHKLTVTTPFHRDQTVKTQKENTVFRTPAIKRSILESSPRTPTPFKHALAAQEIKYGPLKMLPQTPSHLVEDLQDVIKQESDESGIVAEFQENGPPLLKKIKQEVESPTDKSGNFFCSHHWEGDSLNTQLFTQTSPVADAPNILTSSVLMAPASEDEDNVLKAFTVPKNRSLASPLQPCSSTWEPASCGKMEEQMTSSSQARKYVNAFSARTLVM

`CC(C)(Cl)Cl`: the call in [1], in assay [2], in [3], in assay [4], in [5] and in assay [6] was inactive. Further, the result in [7], in assay [8], in [9], in assay [10], in assay [11] and in [12] was inactive. Also, the compound was classed as inactive in [13], in assay [14], in assay [15], in assay [16], in [17] and in [18]. In addition, the call in assay [19] and in [20] was inactive.

For the compound `NNc1ccccc1`, the call in assay [2], in assay [3], in [4], in [6], in assay [7] and in assay [8] was inactive. The compound was called inactive in [9], in [11], in assay [12], in [13], in assay [14] and in assay [15]. The compound was called inactive in assay [17] and in assay [20]. Further, the AC50 in assay [16] was 47.1 µM (active); in [19], 36.6 µM (active).

With `C=C(Cl)CCl`, the result in [2], in assay [3], in assay [4], in assay [5], in assay [6] and in assay [7] was inactive. The compound was classed as inactive in [8], in assay [9], in assay [10], in [11], in assay [12] and in assay [13]. Also, the outcome in [14], in [15], in assay [16], in assay [17], in assay [18] and in assay [19] was inactive. For the same compound, the result in assay [20] was inactive.

With `C=CC(=O)OCCO`, the AC50 is 116 µM (active) in [4]; 100 µM (active) in assay [7]; 70.9 µM (active) in assay [8]; 116 µM (active) in assay [10]; 164 µM (active) in assay [13]; 17.1 µM (active) in assay [15]. In addition, the AC50 in [16] was 47.6 µM (active); in assay [17], 100 µM (active). Moreover, the compound was called inactive in assay [5], in assay [6], in assay [9], in [11], in [12] and in [14]. The outcome in assay [18], in [19] and in [20] was inactive.
